Test results as given in the supplement of paper PMC6555819.

Legend:
Assay in all cases: PBM binding z-score (relative to random genomic background probes); higher = stronger binding; sequences stand for … in GC…GCGATTGACAGCGTAGAATGAAGG
[1] = test system: FXR:RXRa (NR concentration 270 nM, RXRa partner concentration 90 nM)
Summary of the method: (§1)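 Binding z-scores were set against random background probes. The data came from custom Agilent 4×180K protein-binding microarrays carrying double-stranded probes with 34-nt variable regions, incubated 1 h with ligand-free nuclear receptor dimers. Partner-specific antibodies detected binding, and scanned fluorescence was regression-normalized.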

[2] = test system: LXRa:RXRa (NR concentration 270 nM, RXRa partner concentration 90 nM)
Summary of the method: as §1

[3] = test system: LXRa homodimer (NR concentration 270 nM)
Summary of the method: as §1

[4] = test system: LXRb:RXRa (NR concentration 270 nM, RXRa partner concentration 90 nM)
Summary of the method: as §1

[5] = test system: LXRb homodimer (NR concentration 270 nM)
Summary of the method: as §1

[6] = test system: PPARa:RXRa (NR concentration 270 nM, RXRa partner concentration 90 nM)
Summary of the method: as §1

[7] = test system: PPARg:RXRa (NR concentration 180 nM, RXRa partner concentration 90 nM)
Summary of the method: as §1

[8] = test system: PPARg:RXRa 270nM:90nM, anti-RXR (NR concentration 270 nM, RXRa partner concentration 90 nM)
Summary of the method: as §1

[9] = test system: PPARg:RXRa 30nM:10nM, anti-RXR (NR concentration 30 nM, RXRa partner concentration 10 nM)
Summary of the method: as §1

[10] = test system: PPARg:RXRa 90nM:30nM, anti-RXR (NR concentration 90 nM, RXRa partner concentration 30 nM)
Summary of the method: as §1

[11] = test system: PPARg:RXRa DBDmut IVT, anti-RXR (DBD mutation: RXRa K156A/R161A, NR concentration 270 nM, RXRa partner concentration 90 nM)
Summary of the method: as §1

[12] = test system: PPARg:RXRa IVT, anti-PPARg (NR concentration 270 nM, RXRa partner concentration 90 nM)
Summary of the method: as §1

[13] = test system: PPARg DBDmut:RXRa IVT, anti-PPARg (DBD mutation: PPARg1 K132A/R137A, NR concentration 270 nM, RXRa partner concentration 90 nM)
Summary of the method: as §1

[14] = test system: PPARg DBDmut IVT, anti-PPARg (DBD mutation: PPARg1 K132A/R137A, NR concentration 270 nM)
Summary of the method: as §1

[15] = test system: PPARg homodimer (NR concentration 180 nM)
Summary of the method: as §1

[16] = test system: PXR:RXRa (NR concentration 270 nM, RXRa partner concentration 90 nM)
Summary of the method: as §1

[17] = test system: PXR homodimer (NR concentration 270 nM)
Summary of the method: as §1

[18] = test system: RARa:RXR (NR concentration 270 nM, RXRa partner concentration 90 nM)
Summary of the method: as §1

[19] = test system: RARa homodimer (NR concentration 270 nM)
Summary of the method: as §1

[20] = test system: RARb:RXRa (NR concentration 270 nM, RXRa partner concentration 90 nM)
Summary of the method: as §1

Sequence | PBM binding z-score [1] | PBM binding z-score [2] | PBM binding z-score [3] | PBM binding z-score [4] | PBM binding z-score [5] | PBM binding z-score [6] | PBM binding z-score [7] | PBM binding z-score [8] | PBM binding z-score [9] | PBM binding z-score [10] | PBM binding z-score [11] | PBM binding z-score [12] | PBM binding z-score [13] | PBM binding z-score [14] | PBM binding z-score [15] | PBM binding z-score [16] | PBM binding z-score [17] | PBM binding z-score [18] | PBM binding z-score [19] | PBM binding z-score [20]
CCGACTGGGGCCTAAGGTTACCATAAGCCAGCCC | 0.328 | 1.58 | -0.169 | 0.716 | -1.28 | 1.26 | 0.941 | 2.51 | 0.0484 | 1.11 | -0.456 | -0.247 | -1.22 | -1.84 | 0.088 | 0.127 | -0.726 | 0.85 | 0.205 | 0.778
TCTTGTAGATCGAGCAGGTTAAGAAAGCCTGAGT | -0.145 | 0.0215 | -0.393 | 0.284 | -0.755 | 0.628 | -0.657 | 1.17 | 2.46 | 1.69 | 1.19 | -0.156 | 0.439 | 0.279 | 0.237 | 0.342 | -0.0974 | 0.496 | -0.293 | -0.102
CCTGCCAGGTCAATGGTCAGCTAAAGCAGCTCGC | 3.36 | 2.51 | -0.047 | 1.96 | -0.196 | 3.48 | 2.59 | 3.44 | 0.524 | 2.57 | 1.49 | 2.41 | -0.936 | -1.59 | 0.763 | 1.6 | -0.223 | 1.96 | -0.54 | 3.66
AGAACGAGGGCAATGAGTTGAAAGCACGGGTGGC | 0.345 | 0.43 | -0.528 | -0.0192 | -0.804 | 1.57 | 1.36 | 1.21 | -0.135 | 0.569 | 3.01 | 2.76 | 0.626 | -0.78 | 0.52 | 1.67 | 5.02 | 0.551 | -0.34 | 2.03
TGAATGAGGTTATAAAATCAGGGAACGTTGCAAA | 0.804 | 0.908 | -0.31 | 1.02 | 0.05 | 2.15 | 0.802 | 1.19 | 0.684 | 1.09 | 0.257 | 1.47 | 1.21 | 0.504 | 0.289 | 0.62 | -0.104 | 0.96 | -0.0179 | 0.918
CAAACTAGGTCAATAGGTCAAAGTCCGCTTCCCG | 5.97 | 5.58 | 3.46 | 4.5 | 1.42 | 5.97 | 9.53 | 7.87 | 6.52 | 8.3 | 8.58 | 8.3 | 2.88 | 0.687 | 6.16 | 4.57 | 0.894 | 6.73 | 3.02 | 5.04
TCGAGTAGGTTGGGGGCATTCAGAATGGCGTCGA | 1.39 | 1.94 | 0.352 | 3.96 | 6.82 | 2.48 | 0.614 | 2.35 | 2.29 | 2.28 | 1.25 | 2.38 | 3.04 | 5.62 | 0.737 | 2.82 | 1.75 | 1.98 | 0.0369 | 1.6
TAGCCTAGGTCAGATCGGGCCAGTGTACGCTATA | 1.85 | 0.96 | -0.454 | 0.525 | -0.897 | 1.49 | 0.36 | 0.761 | -0.533 | -0.134 | 0.622 | 1.31 | -1.37 | -0.791 | -0.0708 | 1.18 | -1.04 | 1.19 | -1.04 | 3.04
TCGTGTAGGTTAGGGGCATTCAGAATGGCGTCGA | 1.04 | 0.994 | 0.245 | 1.63 | 0.909 | 1.6 | 0.371 | 1.78 | 2.01 | 2.06 | 1.79 | 1.06 | 0.425 | 0.917 | 1.52 | 0.802 | 0.406 | 1.03 | 0.812 | 1.47
ATCTCTAGGTAACAATTTCAGTGAAAGAGAGGAC | 0.775 | 0.589 | 0.266 | 0.374 | 1.34 | 0.437 | 0.734 | 0.62 | 0.676 | 0.649 | 3.38 | 2.8 | 1.3 | 1.6 | 0.669 | 0.204 | 0.98 | 0.221 | 1.81 | 0.518
TCTAACAGGCCAGAGGGTCACTCAAGAGGTACGG | 1.24 | 1.31 | -0.315 | 1.47 | -0.439 | 2.54 | 1.41 | 2.62 | 3.2 | 2.71 | 1.73 | 0.466 | -0.318 | -0.0122 | 1.11 | 1.86 | -0.0848 | 2.6 | -0.0287 | 2.27
TAGCCTAGGTCAGATCGGGCCTGTATACGCTATA | 1.56 | 0.715 | -0.411 | 0.501 | -0.0997 | 1.49 | 0.482 | 0.395 | -0.139 | 0.162 | 0.244 | 1.36 | -0.328 | 0.156 | 0.016 | 0.238 | -0.728 | 1.22 | -0.734 | 2.8
TTACCATGGTGAAGGTCGTTGATCCCTCTGTAGA | 1.59 | 1.54 | -0.212 | 1.35 | -0.704 | 1.64 | 1.06 | 2.74 | 1.09 | 2.44 | -0.0288 | 0.772 | -0.132 | -0.462 | 0.317 | 1.1 | 0.0781 | 0.942 | -0.727 | 0.811
CCTCGGAGGACAGAAGGTGAGAGCTGTCCGCTTT | 0.177 | 0.159 | -0.939 | -0.679 | -0.923 | -0.0914 | -0.442 | -0.325 | -0.929 | -0.465 | -0.327 | 0.0317 | -1.56 | -1.59 | 0.19 | -0.301 | -0.684 | 0.317 | -0.413 | 1.09
